Source: PubChem BioAssay AID488969 (Vanderbilt High Throughput Screening Facility, 2010)
The full ranking holds about 110,000 compounds; the median of “z-score” is about -0.1, and the highest 2% start at about 2. The list comes from a sample in which the highest values are over-represented; it also holds similar structures and randomly drawn compounds. Calls of active or inactive are those of the source.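 The calls were made as follows: active = z-score in the third read window above 3 or below -3; inactive = the rest.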

What follows are molecules tested against Metabotropic glutamate receptor 8 (Rattus norvegicus) (UniProt P70579) (assay: rat mGluR8 modulators via GIRK flux, primary screen, cell-based, thallium flux, HTS (AID 488969)). Conditions: HEK293 rat mGluR8, GIRK (G protein-gated inwardly rectifying potassium channel) thallium flux, FluoZin2; at 10 µM; stronger effect = higher value; submaximal glutamate (EC20) added with thallium.
Sequence of Metabotropic glutamate receptor 8 (Rattus norvegicus) (P70579 whole entry, looked up): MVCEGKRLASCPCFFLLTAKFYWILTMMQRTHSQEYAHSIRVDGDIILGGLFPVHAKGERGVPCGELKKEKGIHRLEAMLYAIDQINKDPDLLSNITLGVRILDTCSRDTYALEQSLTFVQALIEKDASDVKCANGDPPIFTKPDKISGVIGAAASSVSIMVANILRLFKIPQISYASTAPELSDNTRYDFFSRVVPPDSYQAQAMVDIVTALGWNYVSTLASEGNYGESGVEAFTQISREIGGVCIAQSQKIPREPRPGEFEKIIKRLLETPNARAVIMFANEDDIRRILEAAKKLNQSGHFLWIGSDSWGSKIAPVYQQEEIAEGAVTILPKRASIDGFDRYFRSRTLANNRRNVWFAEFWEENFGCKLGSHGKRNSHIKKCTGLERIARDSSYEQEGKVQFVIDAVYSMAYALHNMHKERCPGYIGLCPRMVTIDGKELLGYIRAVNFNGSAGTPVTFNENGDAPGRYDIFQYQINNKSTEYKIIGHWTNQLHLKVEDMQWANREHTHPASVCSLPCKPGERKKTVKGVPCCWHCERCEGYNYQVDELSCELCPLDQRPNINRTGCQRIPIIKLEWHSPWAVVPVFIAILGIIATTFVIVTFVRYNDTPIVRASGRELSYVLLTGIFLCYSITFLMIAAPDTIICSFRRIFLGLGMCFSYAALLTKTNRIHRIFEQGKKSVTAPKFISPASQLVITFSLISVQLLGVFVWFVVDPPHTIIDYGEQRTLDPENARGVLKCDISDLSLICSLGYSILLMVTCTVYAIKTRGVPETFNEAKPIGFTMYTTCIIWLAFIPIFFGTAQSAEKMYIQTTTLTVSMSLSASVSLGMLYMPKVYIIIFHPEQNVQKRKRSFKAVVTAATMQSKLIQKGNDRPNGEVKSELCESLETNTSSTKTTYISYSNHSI

Going from `O=C(c1cccn(Cc2cccc(Cl)c2)c1=O)N1CCOCC1` to `CCN1CCN(C(=O)CN2C(=O)c3cccc4cccc2c34)CC1`, the z-score falls from 0.0735 to -0.191.

First: CC(C)COP(=O)(c1ccc(N(C)C)cc1)C(O)c1ccccn1 (centres undefined)
Second: CC(C)COP(=O)(c1ccc(N(C)C)cc1)C(O)c1ccncc1 (centres undefined)
The z-score of the first is higher: 0.147 for the first, -0.817 for the second.

Compared with `CCOC(=O)c1ccc(NC(=O)C2=C(C)Nc3nc(CCCO)nn3C2c2cccc(C)c2)cc1` (centres undefined), `O=C(N/C(=N\O)c1ccccc1)Nc1ccc(Cl)cc1` is higher in z-score: 0.0656 for the first, 2.01 for the second.

First: COc1cccc(CNS(=O)(=O)c2cc(Br)cc3c2N(C(C)=O)C(C)C3)c1 (centres undefined)
Second: CC(=O)N1c2c(cc(Br)cc2S(=O)(=O)NCC2COc3ccccc3O2)CC1C (centres undefined)
The z-score of the first is lower: 0.241 for the first, 0.248 for the second.

First: CCCCN(Cc1ccccc1)S(=O)(=O)c1cc(Br)cc2c1N(C(C)=O)C(C)C2 (centres undefined)
Second: Cn1c(=O)oc2cc(S(=O)(=O)NCc3ccccc3)ccc21
The z-score of the first is higher: 2.82 for the first, 0.611 for the second.

Going from `CCOc1ccc(/C=C2\SC(=O)N(CCNC(=O)C3COc4ccccc4O3)C2=O)cc1OC` (centres undefined) to `COc1cccc(/C=N/n2cnc3ccccc32)c1OC`, the z-score rises from -0.337 to -0.147.

Going from `COc1ccc(/C=N/c2oc(-c3ccccc3)cc2C#N)cc1` to `O=C(N/N=C/c1ccc(Cl)cc1)Nc1ccccc1`, the z-score rises from -0.0521 to -0.0155.

First: Oc1ccc(Br)cc1/C=N/n1cnc2ccccc21
Second: O=[N+]([O-])c1ccc(O)c(/C=N/n2cnc3ccccc32)c1
The z-score of the first is higher: 2.45 for the first, -0.812 for the second.

Going from `COc1cc(C(=S)N2CCC(C(N)=O)CC2)ccc1O` to `CC(=O)c1cccc(NC(=S)NC2CC2)c1`, the z-score rises from -0.479 to -0.023.

First: CCOc1ccccc1NC=C1C(=O)OC2(CCCCC2)OC1=O
Second: O=C1OC2(CCCCC2)OC(=O)C1=CNc1ccc2c(c1)OCO2
The z-score of the first is higher: 0.615 for the first, 0.207 for the second.

First: COc1ccccc1N1CCN(C(=O)c2ccc(CN3CCc4ccccc4C3)cc2)CC1
Second: CC(=O)N1CCN(c2ccc(NCc3ccc(F)cc3)cc2)CC1
The z-score of the first is lower: -0.0526 for the first, 0.0515 for the second.

Compared with `O=c1[nH]c(-c2cccnc2)nc2ccccc12`, `O=C(CSc1ccc(-c2ccccc2)nn1)c1ccccc1` is higher in z-score: -0.073 for the first, 0.0905 for the second.

Going from `CC1CN=C2C(C(=O)Nc3ccccc3)=C(O)CC(c3ccccc3)N21` (centres undefined) to `CC1=NN(C(=S)Nc2ccccc2)C(c2ccccc2)C1` (centres undefined), the z-score falls from 2.31 to 0.129.

First: O=C(Nc1ccccc1)C1=C(O)CC(c2ccc(Cl)cc2)N2CCN=C12 (centres undefined)
Second: Cc1ccccc1C(=O)NC(=S)Nc1ccc(Oc2ccc(Cl)cc2)cc1
The z-score of the first is lower: -0.724 for the first, 2.74 for the second.

Compared with `N#C/C(=C\c1c(N2CCC(C(N)=O)CC2)nc2ccccn2c1=O)C(=O)NCc1ccco1`, `O=C(Nc1ccc2c(c1)OCO2)C1CCN(C(=O)CSc2ncnc3ccccc23)CC1` is lower in z-score: -0.0915 for the first, -0.185 for the second.

Compared with `COC(=O)C1C2C=CC3(CN(Cc4ccco4)C(=O)C13)O2` (centres undefined), `CCn1c(=N)n(CC(=O)c2ccco2)c2ccccc21` is lower in z-score: 0.49 for the first, 0.33 for the second.

Compared with `CC(=O)N1CCN(c2ccc(NCc3ccc(C(C)C)cc3)cc2)CC1`, `CCc1ccc(CNc2ccc(N3CCN(C(C)=O)CC3)cc2)cc1` is lower in z-score: 2.03 for the first, 0.968 for the second.

First: BrC(/C=N/Nc1nc(N2CCOCC2)nc(N2CCOCC2)n1)=C/c1ccccc1
Second: O=C(N/N=C/c1ccc(Cl)cc1Cl)Nc1ccccc1
The z-score of the first is higher: -0.171 for the first, -0.276 for the second.

Compared with `Cc1ccccc1Cn1c(=N)n(CC(=O)c2ccc([N+](=O)[O-])cc2)c2ccccc21`, `Cc1ccccc1Cn1c(=N)n(CC(=O)c2ccco2)c2ccccc21` is higher in z-score: 0.33 for the first, 2.17 for the second.

Going from `N=c1n(Cc2ccccc2)c2ccccc2n1CC(O)c1ccco1` (centres undefined) to `Cc1ccc(Cn2c(=N)n(CC(O)c3ccco3)c3ccccc32)cc1` (centres undefined), the z-score rises from 0.39 to 1.09.

First: CCCCn1c(=N)n(CC(=O)c2ccco2)c2ccccc21
Second: CCCn1c(=N)n(CC(=O)c2ccco2)c2ccccc21
The z-score of the first is lower: -0.268 for the first, -0.051 for the second.

First: CC1CCN(C(=S)NC2CCCCC2)CC1
Second: Cc1ccc(C)c(NC(=S)NC(NC(=O)OCc2ccccc2)C(Cl)(Cl)Cl)c1 (centres undefined)
The z-score of the first is lower: -0.176 for the first, -0.108 for the second.

Compared with `CCOCC(=O)Nc1nnc(Cc2ccc(OC)cc2)s1`, `Cc1ccccc1C(=O)NC(=S)Nc1ccc(Cc2ccncc2)cc1` is lower in z-score: -0.115 for the first, -0.501 for the second.

First: Cc1ccc(C(=O)O/N=C/c2ccc3c(c2)OCO3)cc1
Second: CSc1ccccc1NC(=O)Nc1ccc(F)c(Cl)c1
The z-score of the first is higher: -0.102 for the first, -0.197 for the second.

Compared with `CSc1nnc(-c2ccccc2Cl)o1`, `CSc1ccccc1NC(=O)Nc1ccccc1` is higher in z-score: -0.168 for the first, 0.531 for the second.

First: O=C(NC(=S)NC(=O)c1ccccc1F)c1ccccc1F
Second: O=C(NC(=S)NCc1ccccc1)c1ccccc1F
The z-score of the first is lower: 0.339 for the first, 1.93 for the second.

With `Cc1ccccc1C(=O)NC(=S)Nc1ccc(S(=O)(=O)N(C)c2ccccc2)cc1` the z-score was 1.07.

For `CC(C)CCOP(=O)(c1ccc(N(C)C)cc1)C(O)c1ccccn1` (centres undefined), the z-score was 5.74 (active).
With `O=C1OC2(CCCCC2)OC(=O)C1=CNc1nc2ccccc2s1` the z-score was 8.02 (active).
`Cc1ccccc1Cn1c(=N)n(CC(O)c2ccco2)c2ccccc21` (centres undefined) was tested, and the z-score was 3.34 (active).
With `CCCCCCCn1c(=N)n(CC(=O)c2ccco2)c2ccccc21` the z-score was 4.65 (active).
For `Cc1cccc(C)c1NC(=S)NC(=O)c1ccccc1F`, the z-score was 7.93 (active).
`CSc1ccccc1NC(=O)Nc1ccc(Cl)cc1` was tested, and the z-score was 6.38 (active).
